Results published in PubChem BioAssay AID1159580 (chemical genetic matrix, 2015).
Among all 5,500 compounds or so, about 2,000 (36%) were called active. About 18% were inconclusive and are not listed. Rule as the data show it: active = normalized growth mostly below about 0.91 (no sharp cut-off); inconclusive = no clear call, values can overlap the other calls; inactive = mostly above about 0.92. Some of the results follow.

Assay: chemical genetic growth profiling, strain panel (AID 1159580);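 also: tested at 20 µM; growth read once vehicle control cultures reached saturation at 30 °C; 1 = growth at the plate median or of vehicle wells; lower values mean less growth of the strain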
Details: growth OD

Measured: normalized growth

O=c1[nH]cnc2nc[nH]c12
inactive: S. cerevisiae deletion strains, locus YJR066W, strain TOR1, active compounds read low 0.979 | S. cerevisiae deletion strains, locus YJR075W, strain HOC1, active compounds read low 1.01 | S. cerevisiae deletion strains, locus YKL009W, strain mrt4, active compounds read low 0.974 | S. cerevisiae deletion strains, locus YKL068W, active compounds read low 1.02 | S. cerevisiae deletion strains, locus YKL085W, strain MDH1 (second series), active compounds read low 0.984 | S. cerevisiae deletion strains, locus YKL085W, strain MDH1, active compounds read low 0.984 | S. cerevisiae deletion strains, locus YKL160W, strain elf1, active compounds read low 1.01 | S. cerevisiae deletion strains, locus YKR001C, strain vps1, active compounds read low 0.975 | S. cerevisiae deletion strains, locus YKR026C, strain gcn3, active compounds read low 1.02 | S. cerevisiae deletion strains, locus YKR091W, strain srl3, active compounds read low 1.02 | S. cerevisiae deletion strains, locus YLL001W, strain dnm1, active compounds read low 1.01 | S. cerevisiae deletion strains, locus YLL026W, active compounds read low 1.02 | S. cerevisiae deletion strains, locus YLL041C, strain sdh2, active compounds read low 1.02 | S. cerevisiae deletion strains, locus YLR027C, strain aat2, active compounds read low 1.01 | S. cerevisiae deletion strains, locus YLR039C, strain RIC1, active compounds read low 1.01 | S. cerevisiae deletion strains, locus YLR058C, strain SHM2, active compounds read low 1 | S. cerevisiae deletion strains, locus YLR102C, strain apc9, active compounds read low 0.979 | S. cerevisiae deletion strains, locus YLR113W, strain HOG1, active compounds read low 1.01 | S. cerevisiae deletion strains, locus YLR221C, strain rsa3, active compounds read low 1.02 | S. cerevisiae deletion strains, locus YLR258W, strain gsy2, active compounds read low 1.01 | S. cerevisiae deletion strains, locus YLR262C, strain YPT6 (second series), active compounds read low 1.02 | S. cerevisiae deletion strains, locus YLR262C, strain YPT6, active compounds read low 0.991 | S. cerevisiae deletion strains, locus YLR268W, strain sec22, active compounds read low 0.971 | S. cerevisiae deletion strains, locus YLR320W, strain mms22, active compounds read low 1.03 | S. cerevisiae deletion strains, locus YLR330W, strain CHS5, active compounds read low 0.998 | S. cerevisiae deletion strains, locus YLR342W, strain FKS1 (second series), active compounds read low 0.975 | S. cerevisiae deletion strains, locus YLR342W, strain FKS1, active compounds read low 1.02 | S. cerevisiae deletion strains, locus YLR357W, strain rsc2, active compounds read low 1.04 | S. cerevisiae deletion strains, locus YLR370C, strain arc18, active compounds read low 1 | S. cerevisiae deletion strains, locus YLR371W, strain rom2, active compounds read low 0.962 | S. cerevisiae deletion strains, locus YLR384C, strain iki3, active compounds read low 1 | S. cerevisiae deletion strains, locus YLR418C, strain cdc73, active compounds read low 0.994 | S. cerevisiae deletion strains, locus YML016C, strain PPZ1, active compounds read low 0.995 | S. cerevisiae deletion strains, locus YML032C, strain rad52, active compounds read low 0.988 | S. cerevisiae deletion strains, locus YML120C, strain ndi1, active compounds read low 1.01 | S. cerevisiae deletion strains, locus YML124C, strain tub3, active compounds read low 0.978 | S. cerevisiae deletion strains, locus YMR058W, strain fet3, active compounds read low 1.02 | S. cerevisiae deletion strains, locus YMR078C, strain ctf18, active compounds read low 0.997 | S. cerevisiae deletion strains, locus YMR125W, strain sto1, active compounds read low 1.01 | S. cerevisiae deletion strains, locus YMR129W, active compounds read low 1.01 | S. cerevisiae deletion strains, locus YMR205C, strain PFK2, active compounds read low 1.02 | S. cerevisiae deletion strains, locus YMR223W, strain ubp8, active compounds read low 0.985 | S. cerevisiae deletion strains, locus YMR231W, strain pep5, active compounds read low 0.987 | S. cerevisiae deletion strains, locus YMR263W, strain SAP30, active compounds read low 0.999 | S. cerevisiae deletion strains, locus YMR307W, strain GAS1, active compounds read low 1.02 | S. cerevisiae deletion strains, locus YNL067W, strain RPL9B, active compounds read low 1.02 | S. cerevisiae deletion strains, locus YNL071W, strain lat1, active compounds read low 1.01 | S. cerevisiae deletion strains, locus YNL153C, strain GIM3, active compounds read low 1.02 | S. cerevisiae deletion strains, locus YNL183C, strain NPR1, active compounds read low 0.978 | S. cerevisiae deletion strains, locus YNL209W, strain ssb2, active compounds read low 1.02 | S. cerevisiae deletion strains, locus YNL233W, strain BNI4, active compounds read low 0.999 | S. cerevisiae deletion strains, locus YNL248C, strain rpa49, active compounds read low 1.02 | S. cerevisiae deletion strains, locus YNL250W, strain rad50, active compounds read low 0.977 | S. cerevisiae deletion strains, locus YNL271C, strain bni1, active compounds read low 0.978 | S. cerevisiae deletion strains, locus YNL298W, strain CLA4, active compounds read low 1 | S. cerevisiae deletion strains, locus YNL307C, strain MCK1, active compounds read low 0.982 | S. cerevisiae deletion strains, locus YNL322C, strain KRE1 (second series), active compounds read low 1.02 | S. cerevisiae deletion strains, locus YNL322C, strain KRE1, active compounds read low 1.01 | S. cerevisiae deletion strains, locus YNR049C, strain mso1, active compounds read low 1.03 | S. cerevisiae deletion strains, locus YNR052C, strain pop2, active compounds read low 0.978 | S. cerevisiae deletion strains, locus YOL012C, strain htz1 1.01 | S. cerevisiae deletion strains, locus YOL147C, strain pex11, active compounds read low 0.98 | S. cerevisiae deletion strains, locus YOR001W, strain rrp6, active compounds read low 1.02 | S. cerevisiae deletion strains, locus YOR061W, strain CKA2, active compounds read low 0.99 | S. cerevisiae deletion strains, locus YOR069W, strain VPS5, active compounds read low 0.988 | S. cerevisiae deletion strains, locus YOR070C, strain gyp1, active compounds read low 1.01 | S. cerevisiae deletion strains, locus YOR080W, strain dia2, active compounds read low 1.03 | S. cerevisiae deletion strains, locus YOR083W, strain WHI5, active compounds read low 1.01 | S. cerevisiae deletion strains, locus YOR106W, strain vam3, active compounds read low 1.01 | S. cerevisiae deletion strains, locus YOR136W, strain idh2, active compounds read low 0.973 | S. cerevisiae deletion strains, locus YOR144C, strain elg1, active compounds read low 0.989 | S. cerevisiae deletion strains, locus YOR184W, strain ser1, active compounds read low 0.98 | S. cerevisiae deletion strains, locus YOR231W, strain MKK1, active compounds read low 1.02 | S. cerevisiae deletion strains, locus YOR265W, strain rbl2, active compounds read low 1.03 | S. cerevisiae deletion strains, locus YOR270C, strain vph1, active compounds read low 1.11 | S. cerevisiae deletion strains, locus YOR290C, strain snf2, active compounds read low 1 | S. cerevisiae deletion strains, locus YOR316C, strain cot1, active compounds read low 0.989 | S. cerevisiae deletion strains, locus YPL051W, strain arl3, active compounds read low 1.03 | S. cerevisiae deletion strains, locus YPL055C, strain LGE1, active compounds read low 1.03 | S. cerevisiae deletion strains, locus YPL078C, strain atp4, active compounds read low 1.02 | S. cerevisiae deletion strains, locus YPL106C, strain sse1, active compounds read low 0.994 | S. cerevisiae deletion strains, locus YPL240C, strain hsp82, active compounds read low 1.01 | S. cerevisiae deletion strains, locus YPL256C, strain CLN2, active compounds read low 0.996 | S. cerevisiae deletion strains, locus YPR119W, strain clb2, active compounds read low 0.99 | S. cerevisiae deletion strains, locus YPR141C, strain kar3, active compounds read low 0.977 | S. cerevisiae deletion strains, locus YPR163C, strain tif3, active compounds read low 0.988 | S. cerevisiae deletion strains, locus YPR167C, strain met16, active compounds read low 0.965 | S. cerevisiae deletion strains, strain wtn01, active compounds read low 0.975 | S. cerevisiae strains, strain wild type, active compounds read low 1
